Bioassay records: PubChem, Broad Institute
C diff HTS: C. difficile growth inhibitors, primary screen, HTS; Clostridium difficile clinical isolate growth, OD600, 24 h; active compounds read low; growth activity, negative = inhibition, % at 16 µg/mL (by protocol); hit rate 0.25% among 86,000;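 active means mean growth activity at or below -80% and every replicate also at or below -80%; inconclusive means mean at or below -80% but some replicate above -80%; inactive means mean growth activity above -80%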
T cruzi growth: T. cruzi intracellular proliferation inhibitors, primary screen, cell-based, beta-gal Tulahuen parasites, NIH3T3 host, luminescence. T. cruzi beta-gal in NIH3T3, GalScreen luminescence, 90 h. hit rate 5.9% among 77,000. AID 624255, 2012. inhibition, % at 8.34 µM;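 active means mean inhibition above about 93%, with at least 55% of replicates each passing it, limit read from the data, passing the limit was not always enough; inconclusive means only one of those two conditions holds; inactive means neither condition holds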
Pf Dd2 growth: P. falciparum Dd2 growth inhibitors, primary screen, SYBR Green fluorescence, single dose replicates; 72 h; active compounds read low; activity change, % at 10 µM; hit rate 2.3% among 94,000; AID 1159554, 2015; in the data active means activity change below about -80%; inconclusive means no clear call, values can overlap the other calls
Each line names hits and unclear results; the compound was inactive in the other large screens; ! = a repeat was not active. Sampled rows, rich in hits. Any-hit rate of the full collection: about 6.8%.

N#Cc1cccc(-c2ccc(C3[C@@H]4CN(C(=O)Nc5ccc(C(F)(F)F)cc5)C[C@H]3N4)cc2)c1 (stereo not given in full)	C diff HTS -94, Pf Dd2 growth -84! (no result: T cruzi growth)
CC(C)NC(=O)N(C)C[C@H]1Oc2c(NC(=O)c3nc4ccccc4s3)cccc2C(=O)N([C@H](C)CO)C[C@H]1C	Pf Dd2 growth -83.1
COc1cccc(-c2ccc3c(c2)[C@@H]2[C@@H](CCN2S(=O)(=O)c2ccc(F)cc2)[C@@H](CO)N3C)c1	none
C[C@@H]1CN([C@H](C)CO)C(=O)c2cc(NC(=O)Nc3cccc4ccccc34)ccc2O[C@@H](C)CCCCO[C@@H]1CN(C)CC1CCCCC1	Pf Dd2 growth -88
CC(=O)N(C)C[C@H]1Oc2cc(-c3ccncc3)ccc2S(=O)(=O)N([C@H](C)CO)C[C@H]1C	none
CCNC(=O)c1cc2c(c(-c3cccc(-c4ccncc4)c3)n1)[C@@H](CCO)N(S(=O)(=O)CC)C2	none (no result: T cruzi growth)
C[C@@H]1CN([C@H](C)CO)S(=O)(=O)c2ccc(-c3cncnc3)cc2O[C@@H]1CN(C)C(=O)CC1CC1	none
CC(C)CC#Cc1ccc([C@@H]2[C@H](CO)N3CCCCN(C(=O)Nc4ccccc4)C[C@@H]23)cc1	C diff HTS -98
CNC[C@@H]1Oc2ccc(NC(=O)CCCN(C)C)cc2C(=O)N([C@H](C)CO)C[C@@H]1C	none
Cc1noc(C)c1S(=O)(=O)N(C)C[C@H]1OCCCC[C@@H](C)Oc2ccc(NC(=O)c3ccccc3)cc2C(=O)N([C@@H](C)CO)C[C@@H]1C	Pf Dd2 growth -84.0
C[C@@H]1CN([C@H](C)CO)C(=O)Cc2cc(N(C)C)ccc2O[C@@H]1CN(C)Cc1ccc(Oc2ccccc2)cc1	none
COc1ccc(NC(=O)Nc2ccc3c(c2)C(=O)N([C@@H](C)CO)C[C@H](C)[C@@H](CN(C)Cc2ccc4c(c2)OCO4)OCCCC[C@@H](C)O3)cc1	none
C[C@@H]1CN([C@H](C)CO)C(=O)c2cc(NC(=O)Nc3ccc(F)cc3)ccc2O[C@H]1CN(C)Cc1ccc(Oc2ccccc2)cc1	none
COc1ccc(CN(C)C[C@@H]2OCCCC[C@H](C)Oc3ccc(N(C)C)cc3C(=O)N([C@H](C)CO)C[C@H]2C)cc1	none
CN1C(=O)c2cc(NC(=O)c3ccc(F)cc3)ccc2OC[C@H]2O[C@H](CC(=O)NCC3CCCCC3)CC[C@@H]21	none
Cc1noc(C)c1S(=O)(=O)N(C)C[C@H]1OCCCC[C@H](C)Oc2ccc(NC(=O)Nc3ccc(C(F)(F)F)cc3)cc2C(=O)N([C@H](C)CO)C[C@@H]1C	T cruzi growth 102.1
COc1cccc(S(=O)(=O)Nc2ccc3c(c2)C(=O)N(C)C[C@@H](OC)[C@H](C)CN(Cc2ccccc2F)[C@H](C)CO3)c1	none (no result: C diff HTS, T cruzi growth)
C[C@@H]1CN([C@@H](C)CO)C(=O)c2cccc(NS(=O)(=O)c3ccccc3)c2O[C@H]1CN(C)Cc1ccc(Cl)c(Cl)c1	none
C[C@@H]1CCCCO[C@H](CN(C)Cc2ccc(C(F)(F)F)cc2)[C@H](C)CN([C@@H](C)CO)C(=O)c2cc(NC(=O)Cc3ccccc3)ccc2O1	none (no result: C diff HTS)
C[C@H](CO)N1C[C@H](C)[C@H](CN(C)Cc2ccncc2)Oc2c(NC(=O)NC3CCCCC3)cccc2C1=O	none
C[C@@H]1CCCCO[C@@H](CN(C)S(C)(=O)=O)[C@H](C)CN([C@@H](C)CO)C(=O)c2cc(NS(=O)(=O)c3cn(C)cn3)ccc2O1	none
C[C@@H]1CCCCO[C@@H](CN(C)Cc2ccc3c(c2)OCO3)[C@@H](C)CN([C@H](C)CO)C(=O)c2cc(NC(=O)CCCCCC(=O)Nc3ccccc3N)ccc2O1	Pf Dd2 growth -85 (no result: T cruzi growth)
Cc1ccc(S(=O)(=O)N(C)C[C@H]2Oc3c(NC(=O)c4nc5ccccc5s4)cccc3C(=O)N([C@@H](C)CO)C[C@H]2C)cc1	none
COc1ccc(CN2CC3(C2)CN(C(=O)CN(C)C)[C@H](CO)c2[nH]c4cc(OC)ccc4c23)cc1	Pf Dd2 growth -88 (no result: T cruzi growth)
C[C@@H]1CN([C@@H](C)CO)C(=O)c2cccc(NC(=O)Nc3ccc(C(F)(F)F)cc3)c2O[C@H]1CN(C)Cc1ccc(C(F)(F)F)cc1	none
Cc1noc(C)c1NC(=O)N(C)C[C@@H]1OCCCC[C@@H](C)Oc2ccc(NS(C)(=O)=O)cc2C(=O)N([C@H](C)CO)C[C@@H]1C	none
CCCC#Cc1ccc(CC[C@H]2O[C@H]3CC[C@H](CO)O[C@H]3C[C@@H]2n2cc(C(C)(C)O)nn2)cc1	Pf Dd2 growth -85 (no result: T cruzi growth)
COc1ccc2c3c([nH]c2c1)[C@@H](CO)N(Cc1cccc(F)c1)CC31CN(C(C)=O)C1	Pf Dd2 growth -85.0 (no result: T cruzi growth)
CNC[C@@H]1OCCCC[C@@H](C)Oc2ccc(NC(=O)Nc3c(C)noc3C)cc2C(=O)N([C@H](C)CO)C[C@@H]1C	none (no result: Pf Dd2 growth)
C/C=C/c1ccc([C@H]2[C@@H](CO)N(C(=O)CC)[C@@H]2CNCC2CCCCC2)cc1	Pf Dd2 growth -85 (no result: T cruzi growth)
